Assay outcomes as filed in PubChem BioAssay.
S2 tox: reduces viability in counter-screen for ATXN expression inhibitors; S2 cells (HEK-293 line with an ATXN2-luciferase reporter) viability, CellTiter-Fluor protease fluorescence, 24 h; Potency, µM (highest dose often 56.7 µM), usual class: cytotoxic; actives 0.49% (n = 400,000); note: nearly all actives have a fitted effect of over 40% in size
TGFb inhibitor: blocks TGF-b signaling; actives 1.2% (n = 410,000); Potency, µM (top dose mostly 46.1 µM), inactives show top-dose activity, negative = inhibition, hits mostly inhibitors; HepG2 CAGA-GFP TGF-b/SMAD3 reporter, GFP fluorescence, 18 h; TGF-beta stimulated, 500 pg/mL final; note: % is set by controls: 0 for no effect and ±100 for the full control effect; nearly all actives have a fitted effect of over 65% in size
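Using HEPG2 CAGA-GFP reporter cells at 1000 cells/well, we pinned test compounds, stimulated with recombinant TGF-beta (500 pg/mL final) and measured total well GFP after 18 h.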
HepG2 tox: counter-screen for TGF-b inhibitors: cytotoxicity in HepG2 cells; HepG2 CAGA-GFP viability, ATP luminescence, 18 h; Potency, µM (doses to about 46.1 µM), inactives show at the top dose activity change, negative = cytotoxicity, actives largely listed as cytotoxic; actives 0.76% (n = 410,000)
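CellTiter-Glo luminescence gave cytotoxicity after 18 hours at 37 degrees C. The cells were HepG2 CAGA-GFP in 1% FBS DMEM, stimulated with 500 pg/mL TGF-beta after compound addition. %Activity was normalised to no-cell wells (complete cell-killing) and DMSO (no toxicity), and curves were fitted and classified.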
ATXN2 expr inh: inhibitors of ATXN2 expression; HEK-293 ATXN2-luciferase reporter, luminescence, 24 h; Potency, µM (highest dose often 57 µM), for the others: at the top dose activity change, negative = inhibition, most hits filed as inhibitors; actives 0.72% (n = 360,000); AID 1745845; note: % is set by controls: 0 for no effect and ±100 for the full control effect; nearly all actives have a fitted effect of over 55% in size
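qHTS (up to 57 uM final) was run with 24 h compound exposure of reporter cells at 37 °C. Each well was multiplexed: SteadyGlo luminescence measured ATXN2-luciferase expression after a fluorogenic Gly-Phe-AFC viability readout (25 uM final).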
ALOX12 inh: blocks human arachidonate 12S-lipoxygenase | purified 12hLO, xylenol orange hydroperoxide absorbance | actives 1.1% (n = 580,000) | P18054 | Potency, µM (titrated, usually from 108 µM), for inactives: top-dose activity change, negative = inhibition, actives largely listed as inhibitors | AID 1671190; note: % is set by controls: 0 for no effect and ±100 for the full control effect
Target sequence (P18054 whole entry, looked up): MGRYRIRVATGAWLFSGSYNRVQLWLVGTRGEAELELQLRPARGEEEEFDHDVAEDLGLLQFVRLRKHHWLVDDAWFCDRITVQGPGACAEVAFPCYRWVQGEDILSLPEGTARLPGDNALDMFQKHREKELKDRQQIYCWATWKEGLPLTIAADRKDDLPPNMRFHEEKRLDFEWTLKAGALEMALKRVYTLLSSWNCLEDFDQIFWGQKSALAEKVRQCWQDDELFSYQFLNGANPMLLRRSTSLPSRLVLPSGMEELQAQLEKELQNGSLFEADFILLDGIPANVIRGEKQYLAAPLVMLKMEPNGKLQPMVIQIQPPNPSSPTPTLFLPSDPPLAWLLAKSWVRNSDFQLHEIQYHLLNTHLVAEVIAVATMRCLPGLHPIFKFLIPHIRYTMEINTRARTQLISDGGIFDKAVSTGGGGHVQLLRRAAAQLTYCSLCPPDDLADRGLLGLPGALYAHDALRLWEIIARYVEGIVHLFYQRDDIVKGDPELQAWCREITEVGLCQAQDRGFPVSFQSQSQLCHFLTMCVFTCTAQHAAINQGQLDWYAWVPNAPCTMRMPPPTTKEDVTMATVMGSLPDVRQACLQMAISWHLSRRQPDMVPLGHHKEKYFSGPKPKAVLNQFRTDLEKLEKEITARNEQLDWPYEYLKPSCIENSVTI
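Hydroperoxide product was detected by ferrous iron/xylenol orange as the 573 to 405 nm absorbance ratio. Arachidonic acid at 40 uM (final) was turned over for 30 min at room temperature by 150 nM human 12hLO, pH 7.0 Hepes buffer, after 15 min compound preincubation.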
* marks the source's active call; other numbers are inactive results; i = inactive; ? = inconclusive; . = no result shown; [ ] = dose if it differs, or a comment. A selection: hits, their analogues and other compounds. The true share with any hit is near 2.7%. Calls come from the whole dose curve; as a rule, active = well fitted curve in the direction sought with a large enough effect; inconclusive = small, poorly fitted or top-dose-only effect, or another doubt; inactive = no such curve, though single readings can be large; an effect the other way counts as inactive or inconclusive. Potency is the fitted concentration of half-maximal effect.

SMILES	S2 tox	TGFb inhibitor	HepG2 tox	ATXN2 expr inh	ALOX12 inh
CCN1CCS/C1=C\C=C\C1=[N+](CC)CCS1	24µM*	?	-30%	?	-5%
S=c1[nH]nc(-c2ccccc2)n1/N=C/c1ccc(Cl)cc1	?	?	-60%	.	22µM*
N#Cc1c(NC(=O)CN2CCNC(=O)C2)sc2c1CCCCC2	.	.	.	.	5%
Cc1ccc(-c2cnc(CCC(=O)Nc3cccc(F)c3)o2)cc1C	.	.	.	.	-27%
Cc1cccc(N/N=C(/c2ccccc2)c2ccc(F)cc2)c1C	.	.	.	.	5µM*
COC(=O)C1=CN(Cc2cccs2)C=C(C(=O)OC)C1c1cccc(OC)c1	.	.	.	.	-24%
Cc1oc(-c2cccc(Cl)c2)nc1CN1CCN(C(=O)c2ccco2)CC1	.	.	.	.	35µM*
COCCN(CCOC)c1ncnc2c1c(-c1ccccc1)cn2-c1cccc(C(F)(F)F)c1	.	.	.	.	-3%
COc1ccc(NC(=O)C(C)n2nnc3sc(-c4ccccc4)cc3c2=O)cc1Cl (centres undefined)	?	-27%	-3%	5%	?
CCc1ccccc1S(=O)(=O)Cc1ccc(C(=O)NCCc2ccc(Cl)cc2)o1	.	11µM*	-46%	?	-12%
O=C(Nc1ccc2ccc(=O)oc2c1)C1=Cc2ccccc2OC=C1	.	.	.	.	-3%
CN(C)S(=O)(=O)c1ccc(C(=O)Nc2nnc(SCC(=O)N3CCOCC3)s2)cc1	i	-5%	-6%	.	-18%
Cc1ccc(-c2cc3ccccn3c2C=O)cc1C	.	.	.	.	16µM*
COc1ccc(CCNc2nc(-c3cc(OC)c(OC)c(OC)c3)cs2)cc1OC	.	.	.	.	7.9µM*
Cc1c(CC(=O)NCc2ccc3c(c2)OCO3)c(=O)oc2cc(O)c(Cl)cc12	.	.	.	.	-11%
CCOc1cccc2sc(N(CCN(C)C)C(=O)CCS(=O)(=O)c3ccccc3)nc12	i	12%	3%	1%	372%
Cc1ccc(NC(NC(=O)c2ccc(Cl)cc2)C(Cl)(Cl)Cl)cc1 (centres undefined)	.	.	.	.	39%
COc1ccc(-c2csc(NC(C)=O)n2)cc1OC	i	7%	2%	22%	3%
Cc1cccnc1NC(=S)NCCc1ccccc1	i	?	-21%	13%	7.1µM*
CCN(CC)S(=O)(=O)c1ccc(C(=O)NCc2n[nH]c(=S)n2Cc2ccccc2)cc1	i	-14%	1%	20%	25µM*
CCn1ncc(C(=O)N2CCC3(CC2)CN(Cc2ccccc2)CC3CO)c1C (centres undefined)	.	.	.	.	50%
Nc1ccc(-c2cc3ccccc3oc2=O)cc1	.	13%	-26%	0.28µM*	2%
CCn1c(-c2ccccc2)c[nH]c1=S	i	-1%	23%	5%	?
N#CC(=C1C=CC(=NO)C(Cl)=C1)c1ccccc1	i	11µM*	-62%	0%	?
CC(C)CCN1C(Nc2ccccc2)=NC[C@@H]1CC(C)C	i	-17%	-18%	-11%	1%
SMILES	S2 tox	TGFb inhibitor	HepG2 tox	ATXN2 expr inh	ALOX12 inh
Cn1c(N)c(-c2csc(NC3CC3)n2)c(=O)n(C)c1=O	.	.	.	.	7.9µM*
CN1CC(=O)N(C2CCCNC2)Cc2c(NCc3ccc4c(c3)OCO4)ncnc21 (centres undefined)	.	.	.	.	4.5µM*
CCCC[C@@H](CNC)NC[C@H](NCCCCC1CCCCC1)C(C)C	?	?	-99%	25µM*	20%
Cc1ccc2nc(N3C(=O)C(O)=C(C(=O)c4ccco4)C3c3cccs3)sc2c1 (centres undefined)	i	?	-12%	48%	18µM*
C/C(=N\NC(=O)CCCNc1ccc(C)cc1)c1ccccn1	i	5%	2%	28µM*	13%
FC(F)(F)c1ccccc1Cc1c(-c2ccc(Cl)cc2)nc2ccc(Br)cn12	?	?	-15%	12%	40µM*
COc1ccc(CCNCC(O)COc2cccc(Br)c2)cc1 (centres undefined)	i	-37%	13µM*	?	?
CC(C)c1ccc(NC(=S)NN(c2ccccc2)c2ccccc2)cc1	i	?	-11%	-4%	40µM*
CCN(CC)CCC(=O)N1c2ccccc2Sc2ccc(NC(=O)OC)cc21	i	?	10%	-3%	28µM*
CC(=O)Nc1ccc(CNC(=O)C2CCCC2)cc1	.	.	.	.	0%
O=C(NC(=S)Nc1ccc2c(c1)OCCO2)c1ccccc1	i	3%	-3%	69%	?
CCN(Cc1ccncc1)Cc1c(O)ccc2ccccc12	i	-26%	-15%	-10%	?
CC(Cc1cccs1)NC(=S)Nc1ccc(Cl)cc1 (centres undefined)	i	?	-33%	-26%	40µM*
Cc1cccc(C#CC2=CC(=O)CC(C)(C)C2)c1	?	3%	-25%	17%	21%
Cc1nc(-c2cccs2)sc1C(=O)NN	i	-4%	10%	-15%	12%
CCCc1c(C(=O)N/N=C(\C)c2ccccn2)nnn1-c1nonc1N	i	-1%	10µM*	.	-16%
O=Cc1cn(-c2ccccc2)nc1-c1ccc(F)cc1	i	-2%	-13%	.	17%
FC(F)(F)c1cccc(Cn2ccc3ccccc32)c1	.	.	.	.	-9%
CN1CCC(CNC(=O)Nc2csc3ccccc23)CC1	i	32%	-7%	-1%	40µM*
COc1ccc(-c2nc(NC(=O)c3ccc(C)cc3)n[nH]2)cc1OC	.	.	.	.	9%
Cc1ccc(Cc2c(-c3ccc(Cl)cc3)nc3ccc(Br)cn23)cc1	?	-18%	-16%	29%	?
